Screening data: PubChem, NMMLSC
Compounds with a hit are over-represented: about 0.93% of the library has one in this group of screens.
CIT2-GFP yeast – modulators of TOR pathway CIT2-GFP in S. cerevisiae | S. cerevisiae CIT2-GFP strain, flow cytometry, 3 h; 100 means same as DMSO wells | GFP response vs DMSO, % at 10 µM | 320,000 tested, 0.065% active;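 active = GFP response relative to DMSO above a set limit, near the screen mean plus 3 SD, cut at about 150% in these data; inconclusive = Fewer than 70 cells measured for a yeast strain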;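 also: ratio of well median GFP fluorescence to mean of DMSO wells on the plate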
RPL19A-GFP yeast – yeast TOR pathway RPL19A-GFP modulation. 330,000 tested, 0.3% active. AID 2025. S. cerevisiae RPL19A-GFP strain, flow cytometry, 3 h; stronger effect = lower value. percent response vs DMSO, % at 10 µM;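 active = percent response vs DMSO below 50%; inconclusive = fewer than 70 events counted for the yeast strain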;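 also: median channel GFP fluorescence of the barcoded RPL19A-GFP strain; lower means less RPL19A-GFP as with rapamycin TOR inhibition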
AGP1-GFP MLPCN – alters AGP1-GFP fluorescence in TOR pathway yeast screen; 320,000 tested, 0.02% active; GFP response vs DMSO, % at 10 µM; AID 2066; S. cerevisiae AGP1-GFP multiplex flow cytometry, 3 h; GFP as percent of DMSO wells;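 active = GFP response relative to DMSO above a set limit, near screen average plus 3 SD, cut at about 150% in these data; inconclusive = fewer than 70 cells counted for the yeast strain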;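 also: median GFP channel fluorescence of the gated AGP1 strain per well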
MEP2 TOR yeast – alters MEP2-GFP fluorescence in TOR pathway yeast screen. S. cerevisiae MEP2-GFP strain, flow cytometry GFP, 3 h; 100% = DMSO control level. GFP response vs DMSO, % at 10 µM. 330,000 tested, 0.51% active;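 active = GFP response versus DMSO above a set limit, roughly screen mean plus 3 SD, cut at about 180% in these data; inconclusive = fewer than 70 cells counted for a yeast strain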;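 also: median GFP fluorescence of the barcode-gated MEP2-GFP cells per well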
LAP4 TOR yeast – modulators of TOR pathway LAP4-GFP in S. cerevisiae | GFP response vs DMSO, % at 10 µM | 320,000 tested, 0.34% active | AID 2023 | S. cerevisiae LAP4-GFP multiplex, flow cytometry GFP, 3 h; median GFP as percent of DMSO wells;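 active = GFP response vs DMSO above a set limit, about the screen mean plus 3 SD, cut at about 150% in these data; inconclusive = under 70 cell events counted for the yeast strain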
Of the large screens only hits and unclear results are named; the others gave an inactive call; ! = not active in a repeat; [ ] = remark or other dose.

N#Cc1c(-c2ccccc2)nc2n1CCS2	CIT2-GFP yeast inconclusive, RPL19A-GFP yeast 41.9[may fluoresce violet], AGP1-GFP MLPCN inconclusive
O=C(Nc1ncnc2sc3c(c12)CCCCC3)c1ccco1	CIT2-GFP yeast inconclusive, MEP2 TOR yeast 184[may fluoresce violet]
CC(O)[C@H]1CNC(=O)C(=O)N1CCc1cccc(F)c1 (some centres not stated)	none
O=C(N=Nc1c(O)[nH]c2ccccc12)c1ccco1	AGP1-GFP MLPCN 152.2, MEP2 TOR yeast 492.9, LAP4 TOR yeast 196.6
C=CC[C@H](CC(=O)N(CCO)Cc1ccccc1)C(=O)N[C@H](C)COC(=O)[C@@H](CC=C)CC(=O)OC(C)(C)C	none
Cc1cc(C)c2c(N=NN3CCOCC3)[nH]nc2n1	CIT2-GFP yeast 151.4
O=C(N/C(=C\c1ccc(Cl)cc1)C(=O)N1CCCCC1)c1ccco1	CIT2-GFP yeast inconclusive, MEP2 TOR yeast 475.6[may fluoresce violet]
CC1(C)CC(=O)c2sc(N3CCCCC3)nc2C1	CIT2-GFP yeast inconclusive, MEP2 TOR yeast 218.4[may fluoresce violet]
CC(=O)N/C(N)=N/c1nc2cc(C)ccc2o1	CIT2-GFP yeast inconclusive, RPL19A-GFP yeast 19[may fluoresce violet], AGP1-GFP MLPCN inconclusive, MEP2 TOR yeast inconclusive
COCCNC(=O)c1ccc(CS(=O)(=O)c2ccc(OC)cc2)o1	none
COc1ccc(N2C(=O)C(Cl)=C(Nc3ccc(OC)cc3OC)C2=O)cc1	none
O=C(OC1CCOC1=O)c1ccc(S(=O)(=O)N2CCCCCC2)cc1 (configuration not stated)	CIT2-GFP yeast inconclusive, AGP1-GFP MLPCN inconclusive, MEP2 TOR yeast 177.9[may fluoresce violet]
COc1ccc(CN2CCN(C(=O)c3cc(-c4cccnc4)nc4ccc(Cl)cc34)CC2)c(OC)c1OC	none
CCN1/C(=C/c2ccc3cccc(C)c3[n+]2CC)Sc2ccccc21	CIT2-GFP yeast active[may fluoresce green], AGP1-GFP MLPCN 353.2[may fluoresce green], MEP2 TOR yeast active[may fluoresce green], LAP4 TOR yeast active[may fluoresce green]
COc1ccccc1Nc1nc(NCCO)nc(N)c1[N+](=O)[O-]	none
O=C(C1CC1)N1CCc2cc(Br)cc(S(=O)(=O)N3CCOCC3)c21	CIT2-GFP yeast inconclusive, RPL19A-GFP yeast 17.9[may fluoresce violet], AGP1-GFP MLPCN inconclusive, MEP2 TOR yeast 214.1[may fluoresce violet]
CC(=O)NC(=S)NNC(=O)CCc1ccccc1	none
Cc1ccc(S(=O)(=O)CC#CCOC(=O)c2ccc([N+](=O)[O-])cc2)cc1	LAP4 TOR yeast 156.0
Cc1ccc(NC(=O)c2ccc([N+](=O)[O-])o2)cc1C	LAP4 TOR yeast 200.3
O=C(CN1C(=O)CCS(=O)(=O)c2ccccc21)Nc1ccc(Cl)cc1	none
Cc1cccc(NC(=O)CN2CCN(C(=O)c3oc4c(Cl)cccc4c3C)CC2)c1C	none
Cc1ccc(CC2CC(=O)N(CCc3ccc4c(c3)OCO4)C2=O)cc1 (configuration not stated)	CIT2-GFP yeast inconclusive, RPL19A-GFP yeast 37[may fluoresce violet], MEP2 TOR yeast 214[may fluoresce violet] (no result: AGP1-GFP MLPCN)
Cc1ccc(N=Nc2ccc(O)c3ncccc23)cc1C	none
COc1cc(/C=C/C(=O)OCC(=O)NC2CC2)cc(S(=O)(=O)N2CCc3ccccc32)c1OC	none
CC(C)Nc1nc(-c2ccccc2)nnc1-c1ccccc1	AGP1-GFP MLPCN 168.4, MEP2 TOR yeast 795.3, LAP4 TOR yeast 156.9
COc1ccc(OCCOc2ccccc2[N+](=O)[O-])cc1	none
COc1ccc(N2CCN(c3ccc(NC(=O)NN)cc3)CC2)cc1	CIT2-GFP yeast inconclusive, RPL19A-GFP yeast 44.6[may fluoresce violet], AGP1-GFP MLPCN inconclusive, MEP2 TOR yeast 327.6[may fluoresce violet]
CCC(C)[C@H](NC(=O)N1CC(=O)Nc2ccccc21)C(=O)N[C@@H](C(=O)O)c1ccccc1 (some centres not stated)	CIT2-GFP yeast inconclusive, RPL19A-GFP yeast 24.5[may fluoresce violet], AGP1-GFP MLPCN inconclusive
Cc1ccc(S(=O)(=O)N2CCc3ccccc3C2CC(=O)O)cc1 (configuration not stated)	CIT2-GFP yeast inconclusive, RPL19A-GFP yeast 23[may fluoresce violet], AGP1-GFP MLPCN inconclusive, MEP2 TOR yeast inconclusive
COc1ccc(/C=C/C(=O)NC(=S)NNC(=O)c2cccnc2)cc1	none
O=c1ccc(-c2ccccc2)nn1Cc1ccc(F)cc1	CIT2-GFP yeast inconclusive, RPL19A-GFP yeast 29.5[may fluoresce violet], MEP2 TOR yeast 860.3[may fluoresce violet]
O=C(COC(=O)CSc1ccc(F)cc1)NNC(=O)c1ccc([N+](=O)[O-])cc1	none
Cc1c(NC(=O)C(C)OC(=O)c2ccc(Cl)nc2)c(=O)n(-c2ccccc2)n1C (configuration not stated)	none
O=c1cc(C(F)(F)F)[nH]c2c(C(F)(F)F)cccc12	none
Cc1ccc(C(=O)N/C(=C\c2ccc(Cl)cc2)C(=O)NCCN2CCOCC2)cc1	CIT2-GFP yeast inconclusive, AGP1-GFP MLPCN inconclusive, MEP2 TOR yeast 361.2[may fluoresce violet]
Cc1cc(NC(=O)CSc2nnnn2-c2ccccc2F)no1	CIT2-GFP yeast inconclusive, MEP2 TOR yeast 256[may fluoresce violet]
CC(C)NC(=O)COc1ccc(OCc2ccccc2)cc1	none
Cc1ccccc1C(=O)NNC1=NCCC1	none (no result: RPL19A-GFP yeast)
COCCNC(=O)C(c1ccc(O)cc1)N(Cc1ccco1)C(=O)CCC(=O)Nc1ccccn1 (configuration not stated)	CIT2-GFP yeast inconclusive, RPL19A-GFP yeast 48[may fluoresce violet], AGP1-GFP MLPCN inconclusive, MEP2 TOR yeast 230[may fluoresce violet]
O=C(CSCc1cccc(Br)c1)N=Nc1c(O)[nH]c2ccccc12	LAP4 TOR yeast 165.4
CC/C(=N\NC(=O)C1CC1)c1cccc(Cl)c1	none
Cc1ccc(-c2csc3ncn(Cc4ccc(C(=O)O)cc4)c(=O)c23)cc1C	MEP2 TOR yeast 229.8
COc1ccc2cc(CCNS(=O)(=O)c3c(C)cc(C)cc3C)c(=O)[nH]c2c1	none
CC(C)CCC(O)(c1ccccc1)C(CN1CCOCC1)c1ccccc1 (configuration not stated)	none
Cc1nc2ccccc2n2c(O)c(CC(=O)O)cc12	MEP2 TOR yeast 196.4
COc1cc(/C=N/n2cnnc2)ccc1OCCOc1ccccc1	CIT2-GFP yeast inconclusive, MEP2 TOR yeast 261.8[may fluoresce violet] (no result: RPL19A-GFP yeast)
c1ccc(-c2n[nH]c(-c3ccccn3)n2)nc1	CIT2-GFP yeast inconclusive, RPL19A-GFP yeast 13![may fluoresce violet], AGP1-GFP MLPCN inconclusive, MEP2 TOR yeast 180![may fluoresce violet]
Cc1cccc(NC(=O)c2ccc([N+](=O)[O-])o2)c1C	none
CN(C)CCCn1c(N)c(C#N)c2nc3ccccc3nc21	CIT2-GFP yeast inconclusive, RPL19A-GFP yeast 31[may fluoresce violet], AGP1-GFP MLPCN inconclusive, MEP2 TOR yeast 485[may fluoresce violet]
CCOC(=O)Cc1csc(NC(=O)Cn2cnc3c2c(=O)n(C)c(=O)n3C)n1	none
O=C(Nc1ccccc1)O/N=C/c1ccncc1	none
Cc1cc(=O)n(-c2ccc3ccccc3n2)[nH]1	LAP4 TOR yeast 164.6
CCOC(=O)c1c(C)[nH]c(C)c1C(=O)COC(=O)/C=C/c1cccc(C(F)(F)F)c1	none
CN1C(=O)c2ccc(C(=O)NCc3ccccn3)cc2C1=O	none
CC(=O)NCC1=C(NC(C)=O)C2CC1C(C)(C)C2C (configuration not stated)	CIT2-GFP yeast inconclusive, RPL19A-GFP yeast 27[may fluoresce violet], AGP1-GFP MLPCN inconclusive, MEP2 TOR yeast 600[may fluoresce violet]
COc1c(O)cc2c(c1O)[C@@H]1O[C@H](CO)[C@@H](O)[C@H](O)C1OC2=O (some centres not stated)	none
Cc1nc2c(-c3ccc(F)cc3)cnn2c(N)c1-c1ccccc1	LAP4 TOR yeast 165.3
Oc1c(Br)cc(Br)cc1C=Nc1ccc2c(c1)OCCO2	none
COC(=O)C1=C(C)N(CCc2ccccc2)C(=O)C1	CIT2-GFP yeast inconclusive, RPL19A-GFP yeast 44[may fluoresce violet], AGP1-GFP MLPCN inconclusive, MEP2 TOR yeast 189[may fluoresce violet]
COc1ccccc1/C=C\C=N\NC(=O)c1ccco1	none
CC(=O)N/C(N)=N/c1nc2cc([N+](=O)[O-])ccc2o1	none
CC(=O)c1cccc(NC(=O)COc2ccccc2)c1	none
CCc1ccccc1NC(=O)C1CCCN(c2nccc(C)n2)C1 (configuration not stated)	CIT2-GFP yeast inconclusive, RPL19A-GFP yeast 25.1[may fluoresce violet], AGP1-GFP MLPCN inconclusive, MEP2 TOR yeast inconclusive
